Screening results deposited in PubChem BioAssay by several laboratories.
An excerpt weighted towards active compounds, which were near 5.4% of everything screened.
Mdm2-MdmX inh: inhibitors of human Mdm2/MdmX interaction; 330,000 tested, 3% active; O15151+Q00987; SaOS-2 split-luciferase Mdm2/MdmX complementation, luminescence; inhibition, % at 8 µM;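 active means inhibition of at least 50% at 8 µM in the primary screen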
Target sequence (O15151 whole entry, looked up): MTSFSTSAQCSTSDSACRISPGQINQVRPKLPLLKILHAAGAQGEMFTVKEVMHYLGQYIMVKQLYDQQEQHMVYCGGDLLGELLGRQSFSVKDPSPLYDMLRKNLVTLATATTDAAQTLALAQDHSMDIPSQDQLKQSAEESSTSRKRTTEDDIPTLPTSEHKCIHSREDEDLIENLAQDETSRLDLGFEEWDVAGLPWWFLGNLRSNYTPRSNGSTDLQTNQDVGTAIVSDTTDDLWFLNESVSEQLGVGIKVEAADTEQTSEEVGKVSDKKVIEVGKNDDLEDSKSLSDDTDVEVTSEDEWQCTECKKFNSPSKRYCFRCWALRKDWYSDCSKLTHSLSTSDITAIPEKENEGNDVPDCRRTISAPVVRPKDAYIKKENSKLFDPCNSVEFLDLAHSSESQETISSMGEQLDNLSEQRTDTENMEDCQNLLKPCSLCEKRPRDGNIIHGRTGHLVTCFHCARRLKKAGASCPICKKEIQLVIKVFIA
Target sequence (Q00987 whole entry, looked up): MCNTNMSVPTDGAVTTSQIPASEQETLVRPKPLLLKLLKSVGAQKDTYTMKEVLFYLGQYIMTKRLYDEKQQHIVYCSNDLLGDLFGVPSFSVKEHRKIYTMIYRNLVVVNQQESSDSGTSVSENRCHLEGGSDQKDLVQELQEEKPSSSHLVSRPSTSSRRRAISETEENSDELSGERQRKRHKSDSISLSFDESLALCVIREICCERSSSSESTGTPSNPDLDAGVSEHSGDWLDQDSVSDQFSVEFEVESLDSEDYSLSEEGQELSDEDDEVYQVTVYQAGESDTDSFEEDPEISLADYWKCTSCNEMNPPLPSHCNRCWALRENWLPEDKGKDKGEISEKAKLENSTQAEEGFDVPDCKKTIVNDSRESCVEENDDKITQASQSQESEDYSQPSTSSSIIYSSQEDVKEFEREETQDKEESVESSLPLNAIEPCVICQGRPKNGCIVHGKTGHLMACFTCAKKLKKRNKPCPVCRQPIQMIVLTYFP
Calb FLC: C. albicans growth modulation with fluconazole; C. albicans CaCi-2 (fluconazole-resistant clinical isolate) + fluconazole, Alamar Blue growth, 48 h; growth inhibition, % (test concentration not listed); 300,000 tested, 0.57% active; AID 1979;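 active means growth inhibition above about 58% in most replicates, limit read from the data, passing the limit was not always enough; inconclusive means exactly half the replicates above a set limit; inactive means most replicates below a set limit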;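 further: all wells also contain fluconazole at 8 µg/ml as a sub-toxic cotreatment; 0% = median of DMSO wells and 100% = median of geldanamycin control wells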
MPTP block: permeability transition pore inhibition; isolated mouse mitochondria, Ca2+ swelling absorbance, 30 min; inhibition, % at 10 µM; 360,000 tested, 1.4% active; AID 602449;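 active means inhibition of 50% or more, scaled per plate between neutral and stimulator controls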;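 further: 0% = DMSO wells given calcium and 100% = 1 mM EGTA wells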
CSC inhib: cancer stem cell inhibition; cancer stem cell-like cells viability, luminescence; inhibition, % at 7.5 µM; 300,000 tested, 1.1% active; in the data active means inhibition above about 75%; inconclusive means no clear call, values can overlap the other calls; tested in HMLE shEcad cells
Beta apoptosis: beta cell apoptosis inhibition. INS-1E cytokine-induced death, ATP luminescence, 48 h; percent of positive-control rescue, neutral wells zero. protection from apoptosis, % (test concentration not listed). 300,000 tested, 0.8% active. AID 435005;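 active means Every replicate reaches about 75%, or at least half do and their mean reaches it too, limit read from the data; inconclusive means At least half of replicates reach the limit but their mean does not; inactive means Under half of replicates reach the limit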;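 further: 0% = cytokine-treated negative control wells and 100% = positive control rescue; higher means more ATP so stronger rescue from cytokine killing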
SKKanGAS inh: blocks kanamycin growth of S. pyogenes SKKanGAS strain; inhibition, % at 7.5 µM; 300,000 tested, 1.3% active; BacTiter-Glo, 6 h;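 active means mean replicate score, as percent of positive control median, at least 50; inconclusive means mean below 50 but one replicate at or above 50; inactive means mean and every replicate below 50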;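 further: strain carries kanamycin resistance gene driven by streptokinase promoter and grows in 40 µg/ml kanamycin; loss of luminescence reflects streptokinase promoter inhibition or plain growth inhibition; 0% = median of DMSO wells and 100% = positive control at its reference dose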
Mdm2-MdmX conf: human Mdm2/MdmX binding inhibition, confirmed; inhibition, % at 8 µM; 10,000 tested, 55% active; luminescent assay; shares compounds with Mdm2-MdmX inh; in the data active means inhibition above about 40%
FLuc counter: full-length luciferase inhibition in Mdm2/MdmX counter-screen; shares compounds with Mdm2-MdmX inh; SaOS-2 full-length luciferase counterscreen, luminescence; inhibition, % at 8 µM; 6,200 tested, 77% active;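 active means mean inhibition at 8 µM reaching about 37%, which flags the compound as non-specific, limit read from the data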;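 further: p53-null SaOS-2 cells with luciferase driven by a doxycycline-inducible promoter; compound on cells about two nights before reading with doxycycline added after day one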
An asterisk follows results filed as active; ? = inconclusive; nt = not tested or not shown.

SMILES	Mdm2-MdmX inh	Calb FLC	MPTP block	CSC inhib	Beta apoptosis	SKKanGAS inh	Mdm2-MdmX conf	FLuc counter
Cc1cccc(OCCCN2C(=O)C(=O)c3cc(C)ccc32)c1	58.8*	-1.9	1.7	18.3	-2.2	-10.8	69.2*	65.5*
COC(=O)c1ccc(N2C(=O)CC(N3CCN(C(=O)c4ccco4)CC3)C2=O)cc1 (configuration not stated)	10.3	-9.8	-3.1	nt	-0.8	-1.0	nt	nt
Cc1ccccc1NC(=O)Cc1nc(COC(=O)c2ccc(S(C)(=O)=O)c([N+](=O)[O-])c2)cs1	97.4*	nt	-0.2	nt	nt	nt	94.5*	56.9*
COCCCNC(=O)c1ccc2c3c(onc13)-c1ccccc1C2=O	-67.7	-13.6	6.6	23.2	19.5	9.5	nt	nt
O=C(NCc1ccc2c(c1)OCO2)c1nc(S(=O)(=O)Cc2ccccc2F)ncc1Cl	77.6*	0.8	1.4	?	7.1	-17.6	52.2*	51.2*
CCOc1ccc(C(=O)/C=C/Nc2ccc(S(=O)(=O)N=C(N)N)cc2)cc1	73.6*	-2.1	1.5	19.8	1.3	7.1	13.9	nt
Cn1nnnc1Sc1ncnc2scc(-c3cccs3)c12	97.5*	nt	nt	56.6	-83.7	nt	89.5*	55.8*
CSc1nnc(NC(=O)c2nc(S(=O)(=O)Cc3cccc(C)c3)ncc2Cl)s1	100.4*	5.6	-1.8	109.7*	-28.7	11.5	92.2*	50.2*
CCN(C(=O)C(C)N1C(=O)/C(=C/c2ccco2)SC1=S)C1CCS(=O)(=O)C1 (configuration not stated)	54.8*	-2.4	-0.5	28.1	-16.8	5.3	1.9	nt
Cc1cc(C(=O)N/N=C\c2cc(C(C)(C)C)ccc2O)n[nH]1	65.3*	2.5	2.0	-8.5	-4.4	2.7	59.9*	41.0*
Cn1c(=O)[nH]c(=O)c2c1nc(N/N=C/c1cccnc1)n2Cc1ccc(Cl)cc1	62.4*	19.3	1.1	-2.4	-1.8	5.5	16.9	nt
COc1ccc(CC(=O)NCc2ccccc2)cc1	47.1	-0.1	0.4	62.2	-1.7	-10.1	nt	nt
CCCCC(O)(CCCC)C(=O)NN(C(=O)OC)c1ccc(C)cc1	8.1	3.6	1.0	-9.9	-3.3	-17.3	nt	nt
COc1cc(/C=C2\SC(N)=NC2=O)ccc1OCC(=O)Nc1ccc(C)cc1	56.5*	-11.9	0.5	8.9	4.9	11.4	-20.6	nt
COc1cc(OC)c(/C=C2\SC(=O)N(CC(=O)Nc3ccccc3F)C2=O)c(OC)c1	57.4*	-5.1	-0.5	-1.9	1.4	-0.3	33.5	73.1*
CCCN(C(=O)c1cc(S(=O)(=O)N2CCN(CC)CC2)ccc1Cl)C1CCS(=O)(=O)C1 (configuration not stated)	nt	nt	1.2	nt	nt	nt	nt	nt
CC(=O)N1CCN(C(=O)c2cccc(S(=O)(=O)N3c4ccccc4CC3C)c2)CC1 (configuration not stated)	9.0	nt	0.7	3.6	-6.5	nt	nt	nt
Cc1ccc(-c2cc(C(=O)N/N=C/c3ccccc3O)n[nH]2)o1	53.3*	20.8	-1.0	78.7*	44.0	25.7	52.9*	47.0*
CC(Sc1ccc(Cl)cc1)C(=O)NNC(=O)c1ccccc1O (configuration not stated)	42.6	-1.5	0.2	45.0	nt	3.9	nt	nt
N=c1c2c(ncn1CCCO)Oc1c(ccc3ccccc13)C2c1ccccc1 (configuration not stated)	62.5*	11.6	-2.9	49.7	19.4	0.4	31.4	nt
Cc1cn(CCC(=O)Nc2ccc(N3CCOCC3)cc2)c2ccccc12	-20.3	-5.4	0.3	19.8	10.7	-0.6	nt	nt
Cc1nn(-c2nc3ccccc3s2)c(C)c1Oc1ccccc1O	77.5*	1.1	4.4	?	-4.6	40.8	66.5*	86.9*
Cc1ccc(S(=O)(=O)N2CCCCC2)cc1C(=O)N(C)CC(=O)Nc1ccc(Cl)c(C(F)(F)F)c1	54.8*	-10.1	5.1	41.8	19.1	3.2	68.1*	49.5*
COc1ccc(C(=O)O/N=C(\N)c2ccc(Br)cc2)cc1	96.2*	-1.4	0.6	13.7	-9.6	0.8	36.4	158.3*
CC1(C)Cc2c(ccc3ccccc23)C(=O)N1	52.1*	29.0	0.4	-11.7	nt	-4.8	54.1*	54.8*
SMILES	Mdm2-MdmX inh	Calb FLC	MPTP block	CSC inhib	Beta apoptosis	SKKanGAS inh	Mdm2-MdmX conf	FLuc counter
Cc1noc(C)c1S(=O)(=O)NC(=O)C1(C)CCN1C(=O)C1(c2ccc(Cl)cc2)CCC1 (configuration not stated)	nt	nt	-2.8	nt	nt	nt	nt	nt
Cc1ccc(CNC(=O)Cc2csc(Nc3nc(=S)[nH]c4ccccc34)n2)cc1	57.3*	34.6	nt	-7.8	-0.4	2.8	42.5*	101.5*
Cc1cc(C(=O)N/N=C/c2cc(Br)cc(Br)c2OC(=O)c2cccc(F)c2)n[nH]1	51.1*	-7.8	0.0	?	96.9*	6.0	63.6*	43.0*
CCn1c(SCC(=O)Nc2nc(C)cs2)nnc1-c1cccnc1	5.1	-5.4	-0.7	1.0	-0.9	-4.9	nt	nt
COc1ccc(N2C(=O)CSC2c2cccc(F)c2)c(OC)c1 (configuration not stated)	-8.7	36.2	-0.4	3.5	-3.4	0.1	nt	nt
Cc1ccc(NC(=O)c2ccc(S(=O)(=O)N3CCC(C)CC3)cc2)nc1	1.6	-1.5	-1.4	-5.0	0.2	24.4	nt	nt
Cc1nn(CC(C)C)c(Cl)c1C(=O)NCC(C)(C)N1CCOCC1	nt	nt	3.0	nt	nt	nt	nt	nt
COc1ccc(CCN2C(=O)C(Oc3ccccc3)C2c2ccc3c(c2)OCO3)cc1 (configuration not stated)	2.1	1.2	1.5	-5.2	-8.0	0.5	nt	nt
COc1ccc(OC)c(Nc2c3c(nc4ccccc24)CCC3)c1	50.6*	7.0	1.3	57.4	13.5	-3.1	62.0*	78.6*
CCc1nnc(NC(=O)CSc2nnc(-c3ccccc3O)n2-c2ccc(C)cc2C)s1	62.6*	-2.6	2.5	34.4	5.4	33.3	53.1*	61.0*
Clc1ccccc1CNc1ncnc2nc[nH]c12	35.0	-4.4	-1.9	-9.9	-9.9	-1.5	nt	nt
CCN1C(=O)C2(Nc3ccccc3-c3nc4ccccc4n32)c2cc(OC)ccc21 (configuration not stated)	66.4*	-8.7	0.6	0.0	-1.5	-0.4	95.8*	23.7
COc1cc(C(=O)/C=C/c2cccnc2)ccc1O	50.9*	61.0	-0.8	28.2	nt	6.6	18.1	nt
Cc1nnc(NC(=O)c2nc(S(=O)(=O)Cc3ccccc3C)ncc2Cl)s1	94.7*	-2.1	-0.2	84.5*	-37.7	7.6	71.0*	51.8*
COc1ccc(CNCCC(c2ccc(OC(C)C)cc2)C(C)C)cc1OC (configuration not stated)	77.2*	-22.4	7.8	-3.5	86.5*	-1.3	50.5*	67.2*
CN(C)CCNC(=O)C(=O)Nc1ccc2c(c1)N(S(=O)(=O)c1cccs1)CCC2	51.3*	4.3	-0.8	22.1	1.2	1.9	72.0*	61.5*
COc1ncnc2c1ncn2CC1COC(C)(C)O1 (configuration not stated)	-7.2	-3.9	0.4	-5.5	-7.4	-6.0	nt	nt
COc1ccc(Cl)cc1Nc1nc(C)nc2c1nnn2Cc1ccccc1	8.5	-0.9	0.5	4.6	-5.1	-1.6	nt	nt
